In PubChem BioAssay (NCI) one finds growth data, which are given here for 40 molecules.

The panel holds about 83,000 compounds, 20% with a hit somewhere; the sample as a whole holds those more often.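 Cell lines were cultured in 96-well plates, exposed to a single compound concentration, and assessed for percent growth 48 hours later.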 Unmarked numbers belong to inactive results. Active and inactive are the calls of the source.

For the assay, the system named is PC-3 prostate. Nature of the assay: NCI-60 one-dose screen, 48 h (100 = growth as untreated, 0 = no growth, -100 = all killed). Particulars: 10 µM unless noted. The procedure: Growth inhibition of the PC-3 human tumor cell line is measured as a screen for anti-cancer activity. Cells are grown in 96 well plates and exposed to the test compound for 48 hours. Compounds are tested at a single concentration, which is 10^-5 M for most compounds. The reported endpoint is percent growth (GI% or GIPRCNT), where numbers from 0 - 100% represent growth inhibition, and numbers from -100% - 0 represent cell death. For example, a value of 40 represents 60% growth inhibition. A value of 0 means no net growth occurred over the course of the experiment. A value of -40 indicates 40% of cells at the beginning of the experiment died by the end of the experiment. A value of -100 means all cells are dead at the end of the experiment.
NCI-60 Human Tumor Cell Lines Screen was performed using the standard one-dose NCI protocol, which is described in more detail at https://dtp.cancer.gov/discovery_development/nci-60/default.htm.
Compounds with GIPRCNT values below 10 were considered active. Activity score was based on GIPRCNT using the following formula: […]
Score is 0 for GIPRCNT values of 100 or above, 50 for GIPRCNT values of 0, and 100 for GIPRCNT values of -100.
Consider `Cc1nn(-c2ccccc2)c2ncc3c(c12)C(=O)N(Cc1ccccc1)C3=O`, for which the growth is 75.2%.

For the molecule `CCCCCCCC/C=C\CCCCCCCCOc1ccccc1CC(=O)NCC[N+]1(C)CCCC1`, the growth was 17.5%.

Consider `CCCCN(CCCC)CCCOC(=O)c1ccc(N)cc1`, for which the growth is 97.1%.

`Cc1cc(CC(=O)O)n(C)c1C(=O)c1ccc(Cl)cc1`: the growth was 99.5%.

Regarding `CC(C)[O-].CC(C)[O-].CN(CCN(C)Cc1cc(F)cc(F)c1[O-])Cc1cc(F)cc(F)c1[O-].[Ti+4]`, the growth was 15.9%.

With `COc1c(C)c2c(c(O)c1C/C=C(\C)CCC(=O)OCCN1CCOCC1)C(=O)OC2`, the growth is 23.2%.

Take `CCC1=C(c2ccc(OC)cc2)C(C)Oc2cc(OC(C)=O)ccc21` (stereo not given): the growth was 68.3%.

`COc1cc(C2NC(c3ccc(Cl)cc3)C(C)C(=NC(=O)c3cnccn3)C2C)cc(OC)c1OC` (stereo not given): the growth is 88.8%.

For `O=C1/C(=C/c2ccc([N+](=O)[O-])o2)Oc2ccc(Br)cc21`, the growth is 91.3%.

Regarding `O=C(Nc1cccc(C(F)(F)F)c1)Nc1ccc(OCc2nnc(-c3ccc(Cl)cc3)o2)c(F)c1`, the growth is 45.9%.

As to `COc1ccc(C2=NNC(c3cc(Cc4ccc(O)c(C5CC(c6ccc(OC)cc6)=NN5)c4)ccc3O)C2)cc1` (stereo not given), the growth is 42.4%.

Take `O=C(/C=C/c1cc2ccccc2[nH]c1=O)c1ccc(O)cc1`: the growth is 10.5%.

`COc1cc(/C=C2\COc3ccc(O)cc3C2=O)cc(OC)c1`: the growth was 53.8%.

As to `COc1cc(/C=C/C(=O)c2c(-c3ccc(Cl)cc3)nc3sc(C)nn23)cc(OC)c1OC`, the growth is 53.6%.

As to `CC(=O)Oc1ccc(C23c4ccccc4C2(OC(C)=O)c2cc(OC(C)=O)ccc23)cc1` (stereo not given), the growth is 30.9%.

Turning to `Nc1ccc(S(=O)(=O)Nc2ncccn2)cc1`, the growth is 97.7%.

Turning to `O=C(CN1CCCCC1)Sc1nnc2sc3ccccc3n12`, the growth is 93%.

Take `COc1cc(C2NC(c3ccc(Cl)cc3)C(C)/C(=N/NC(N)=S)C2C)cc(OC)c1OC` (stereo not given): the growth is 73.8%.

As for `O=C(NN(C(=O)c1ccccc1)c1cccs1)c1ccccc1`, the growth is 83.4%.

`CC(=O)O[C@H]1C(=O)[C@@]2(C)C([C@H](OC(=O)c3ccccc3)[C@]3(O)C[C@H](OC(=O)[C@H](O)[C@@H](NC(=O)c4ccccc4)c4ccccc4)C(C)=C1C3(C)C)[C@]1(OC(C)=O)CO[C@@H]1C[C@@H]2O` (stereo not given in full): the growth was 19.7%.

As for `C/C(=N\N1CC(=O)NC1=O)c1ccc([N+](=O)[O-])o1`, the growth is 93.8%.

Turning to `CC12CCCCC1C(C(N)=O)C(=O)O2` (stereo not given), the growth was 101%.

As to `Cc1cc(NCCCNc2ccnc3cc(Cl)ccc23)nc(N2CCN(C)CC2)n1`, the growth is 51.5%.

On to `CCOc1cc(C(C)(C)C)ccc1C1=N[C@H](c2ccc(Cl)cc2)[C@H](c2ccc(Cl)cc2)N1C(=O)N1CCN(CC#Cc2cccc3c2CN([C@@H]2CCC(=O)NC2=O)C3=O)CC1`, for which the growth is 0.359% (active).

For `COc1cccc(C2C(C#N)=C(N)Oc3cc(OC)ccc32)c1` (stereo not given), the growth is -2.64% (active).

Consider `NNC(=O)C1CC2c3ccccc3C1c1ccccc12` (stereo not given), for which the growth is 98.5%.

For `COc1ccc(OC)c(/C=C/c2nc(=S)n(-c3ccc(Cl)cc3)[nH]2)c1`, the growth was 58.6%.

Turning to `C[C@@H]1CC[C@H]2[C@@H](C)C(O)O[C@@H]3O[C@]4(C)CC[C@@H]1[C@]32OO4` (stereo not given in full), the growth was 15.1%.

Turning to `COc1ccc2[nH]cc(/C=C3/C(=O)Nc4ccc(F)cc43)c2c1`, the growth was 76.4%.

`COc1ccc2c(c1)nc(N)c1c3ccccc3cn21`: the growth is 84%.

As for `Nc1ccccc1-c1ccc([N+](=O)[O-])cc1`, the growth is 38.9%.

As to `O=C(COC(=O)[C@H](C[Se][Se]C[C@H](NC(=O)c1ccc(Br)cc1F)C(=O)OCC(=O)c1ccc(F)cc1)NC(=O)c1ccc(Br)cc1F)c1ccc(F)cc1`, the growth is -51.6% (active).

Take `COc1ccc2c(c1)C(=O)c1c-2c(OCCCN(C)C)nc2cc(Br)ccc12`: the growth is 63.8%.

Turning to `CCOC(=O)C1=C(C)N2C(=NC3=C(CCC/C3=C\c3ccc(Cl)cc3)C2c2ccc(Cl)cc2)S1` (stereo not given), the growth was 24.3%.

Take `NC(=O)c1ncn([C@@H]2O[C@H](CO)[C@@H](O)[C@H]2O)n1`: the growth is 86%.

`Fc1ccc(-c2nc(Nc3ccc(-c4nc5ccccc5[nH]4)cc3)nc(N3CCOCC3)n2)cc1`: the growth was -93.5% (active).

As to `CCC(C)CC(CC)NCCN1CCN(C(CC)CC(C)CC)C1=S` (stereo not given), the growth was 33.4%.

Consider `O=C(CCc1nnc2sc(Cc3ccccc3Cl)nn12)c1nc2ccccc2[nH]1`, for which the growth is 85.5%.

Take `C[n+]1ccc(Nc2ccc(NC(=O)c3ccc(Nc4cc[n+](C)c5ccc(N)cc45)cc3)cc2)cc1`: the growth is 90.1%.

In the case of `Cc1nn(-c2ccc(Cl)cc2)c2nc3c(nc12)C(=O)c1ccccc1-3`, the growth is 54.9%.
